{"source": "ChEMBL document CHEMBL1961873", "about": "“Compounds: GSK PKIS; Assays: Nanosyn kinase panel” (2012)"}
{"target": "T1, Tyrosine-protein kinase receptor TYRO3 (Homo sapiens) (UniProt Q06418)", "T1 sequence (whole entry)": "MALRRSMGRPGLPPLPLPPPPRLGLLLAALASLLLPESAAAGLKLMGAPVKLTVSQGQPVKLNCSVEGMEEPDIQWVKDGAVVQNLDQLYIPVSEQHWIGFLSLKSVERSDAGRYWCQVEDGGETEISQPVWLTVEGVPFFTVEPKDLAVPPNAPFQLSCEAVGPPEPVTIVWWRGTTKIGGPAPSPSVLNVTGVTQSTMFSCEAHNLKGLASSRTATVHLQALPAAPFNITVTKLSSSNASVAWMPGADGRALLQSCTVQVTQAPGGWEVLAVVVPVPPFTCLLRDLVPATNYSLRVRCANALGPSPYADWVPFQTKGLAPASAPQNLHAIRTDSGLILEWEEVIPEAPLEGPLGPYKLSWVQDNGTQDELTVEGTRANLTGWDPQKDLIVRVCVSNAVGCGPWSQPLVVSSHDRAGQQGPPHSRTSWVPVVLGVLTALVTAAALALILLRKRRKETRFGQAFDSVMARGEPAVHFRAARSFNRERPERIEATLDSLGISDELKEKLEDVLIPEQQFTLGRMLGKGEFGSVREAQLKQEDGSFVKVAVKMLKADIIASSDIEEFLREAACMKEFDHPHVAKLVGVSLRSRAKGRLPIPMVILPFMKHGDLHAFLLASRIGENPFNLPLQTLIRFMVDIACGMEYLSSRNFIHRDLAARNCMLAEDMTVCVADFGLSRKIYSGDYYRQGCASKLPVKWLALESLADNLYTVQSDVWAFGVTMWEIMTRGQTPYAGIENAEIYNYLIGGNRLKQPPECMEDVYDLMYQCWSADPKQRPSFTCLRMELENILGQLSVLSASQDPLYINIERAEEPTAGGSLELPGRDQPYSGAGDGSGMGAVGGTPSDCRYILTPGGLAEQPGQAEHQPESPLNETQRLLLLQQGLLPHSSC", "details": "at 1 µM", "units": {"inhibition": "%"}}
{"smiles": "COc1ccc(-c2cc3c(N)ncnc3o2)cc1", "inhibition": 2.56}
{"smiles": "COc1cccc(-n2ncc3c(N/N=C/c4ccc(F)cc4)ncnc32)c1", "inhibition": 9.33}
{"smiles": "Nc1ncc(-c2cccc(S(N)(=O)=O)c2)c2scc(-c3ccc(F)c(Cl)c3)c12", "inhibition": 25.1}
{"smiles": "COc1cccc(-c2c[nH]c3c(N/N=C/c4ccncc4)ncnc23)c1", "inhibition": 38}
{"smiles": "CN(C)CCOc1ccc(-c2nc(-c3ccncc3)c(-c3ccc4c(c3)CC/C4=N\\O)[nH]2)cc1", "inhibition": 5.27}
{"smiles": "Clc1ccc(-c2nn3ncccc3c2-c2ccnc(Nc3ccccc3)n2)cc1", "inhibition": 5.63}
{"smiles": "CCN1CCC(CC(=O)Nc2n[nH]c3nnc(-c4cccc(F)c4F)cc23)CC1", "inhibition": 1.73}
{"smiles": "CCCN(CCS(C)(=O)=O)Cc1ccc(-c2ccc3ncnc(Nc4ccc(OCc5cccc(F)c5)c(Cl)c4)c3c2)o1", "inhibition": 1.99}
{"smiles": "NS(=O)(=O)c1ccc(Nc2ncc(-c3ccccc3)o2)cc1", "inhibition": 4.49}
{"smiles": "Fc1cccc(COc2ccc(Nc3ncnc4sc(-c5ccco5)cc34)cc2Cl)c1", "inhibition": 1.85}
{"smiles": "c1cc(-c2cnn3nc(N4CCOCC4)ccc23)nc(NC2CC2)n1", "inhibition": 2.97}
{"smiles": "Nc1nc(-c2cccc(Cl)c2)c(-c2ccc3ncccc3n2)s1", "inhibition": 5.98}
{"smiles": "COc1ccc(-c2oc3ncnc(N)c3c2-c2ccc(NC(=O)Nc3cc(C(F)(F)F)ccc3F)cc2)cc1", "inhibition": 49.4}
{"smiles": "Cc1ccc(O)cc1Nc1ccnc2cc(-c3ccccn3)ccc12", "inhibition": 13.9}
{"smiles": "Fc1ccc(-c2nn3ccccc3c2-c2ccncc2)cc1", "inhibition": 1.25}
{"smiles": "Cc1ccc2c(-c3ccnc(Nc4ccccc4)n3)c(-c3ccc(F)cc3)nn2n1", "inhibition": 25.6}
{"smiles": "COC(=O)c1sc(-n2cnc3cc(OC)c(OC)cc32)cc1OCc1ccccc1C(F)(F)F", "inhibition": 2.68}
{"smiles": "CC(C)(CO)CNC(=O)c1ccc2c(c1)/C(=N/Nc1ccc(S(N)(=O)=O)cc1)C(=O)N2", "inhibition": 5.36}
{"smiles": "COc1ccc2[nH]c3c4[nH]c5ccc(OC)cc5c4c4c(c3c2c1)C(=O)NC4=O", "inhibition": 63.7}
{"smiles": "COc1ccc(-c2nn3ncccc3c2-c2ccnc(Nc3ccc4c(c3)OCCO4)n2)cc1", "inhibition": 9.92}
{"smiles": "NS(=O)(=O)c1ccc(N/N=C2\\C(=O)Nc3ccc4ncccc4c32)cc1", "inhibition": 41.9}
{"smiles": "CCc1nn2ncccc2c1-c1ccnc(NC2CC2)n1", "inhibition": 3.06}
{"smiles": "CCNC(=O)O[C@H]1CN[C@H](C#Cc2cc3ncnc(Nc4ccc(OCc5cccc(F)c5)c(Cl)c4)c3s2)C1", "inhibition": 1.4}
{"smiles": "O=C(Nc1n[nH]c2cc(-c3ccc(F)cc3)ccc12)C1CC1", "inhibition": 13.5}
{"smiles": "CN1CCC(n2cnc(-c3ccc(F)cc3)c2-c2ccnc(Nc3ccccc3)n2)CC1", "inhibition": 2.25}
{"smiles": "COc1cc(N2CCN(C(C)C)CC2)ccc1Nc1nc(Nc2ccc(F)cc2C(N)=O)c2cc[nH]c2n1", "inhibition": 2.95}
{"smiles": "CCn1cc(-c2ccnc3[nH]ccc23)c(-c2cccc(NC(=O)Nc3ccc(OCc4ccccc4)cc3)c2)n1", "inhibition": 1.53}
{"smiles": "CC(=O)NCc1cccc(C#Cc2cncnc2Nc2ccc(OCc3cccc(F)c3)c(Cl)c2)c1", "inhibition": 0.4}
{"smiles": "CCCN1CCC(c2ccc(Nc3nc(Nc4cc(F)ccc4C(N)=O)c4cc[nH]c4n3)c(OC)c2)CC1", "inhibition": 18.4}
{"smiles": "CN1CCC(n2cnc(-c3ccc(F)cc3)c2-c2ccnc(N)n2)CC1", "inhibition": 7.48}
{"smiles": "CC1=C(C(=O)Nc2cc(Cl)c3[nH]ncc3c2)C(c2ccc(C(F)(F)F)cc2)CC(=O)N1", "note": "(stereo not drawn)", "inhibition": 5.41}
{"smiles": "Fc1ccc(-c2nn3ncccc3c2-c2ccnc(Nc3ccc4c(c3)OCCO4)n2)cc1", "inhibition": 24.8}
{"smiles": "Cc1cccc2c1NC(=O)/C2=N\\Nc1ccc(S(N)(=O)=O)cc1", "inhibition": 1.39}
{"smiles": "Nc1nc(-c2ccc(F)cc2)c(-c2ccc3ncccc3n2)s1", "inhibition": 2.87}
{"target": "Tyrosine-protein kinase Yes (Homo sapiens) (UniProt P07947)", "sequence (P07947 2-543 limits assumed)": "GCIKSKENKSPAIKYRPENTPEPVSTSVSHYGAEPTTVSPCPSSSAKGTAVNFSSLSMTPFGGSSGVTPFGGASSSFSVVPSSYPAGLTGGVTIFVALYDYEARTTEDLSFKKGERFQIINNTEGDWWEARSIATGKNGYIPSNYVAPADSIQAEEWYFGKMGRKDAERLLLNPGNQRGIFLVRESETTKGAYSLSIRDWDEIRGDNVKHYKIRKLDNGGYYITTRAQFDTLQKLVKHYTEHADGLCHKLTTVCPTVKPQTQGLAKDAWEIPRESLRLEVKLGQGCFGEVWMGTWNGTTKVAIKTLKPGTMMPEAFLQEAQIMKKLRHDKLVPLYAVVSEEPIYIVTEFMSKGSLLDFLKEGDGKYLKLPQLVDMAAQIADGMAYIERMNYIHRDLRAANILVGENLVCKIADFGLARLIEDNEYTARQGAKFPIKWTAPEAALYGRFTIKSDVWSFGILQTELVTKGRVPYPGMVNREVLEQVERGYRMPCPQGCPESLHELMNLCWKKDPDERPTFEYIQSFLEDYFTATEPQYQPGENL", "details": "at 0.1 µM", "units": {"inhibition": "%"}}
{"smiles": "COc1ccc(-c2cc3c(N)ncnc3o2)cc1", "inhibition": 0.83}
{"smiles": "COc1cccc(-n2ncc3c(N/N=C/c4ccc(F)cc4)ncnc32)c1", "inhibition": 5.87}
{"smiles": "Nc1ncc(-c2cccc(S(N)(=O)=O)c2)c2scc(-c3ccc(F)c(Cl)c3)c12", "inhibition": 11.5}
{"smiles": "COc1cccc(-c2c[nH]c3c(N/N=C/c4ccncc4)ncnc23)c1", "inhibition": 19.6}
{"smiles": "CN(C)CCOc1ccc(-c2nc(-c3ccncc3)c(-c3ccc4c(c3)CC/C4=N\\O)[nH]2)cc1", "inhibition": 3.06}
{"smiles": "Clc1ccc(-c2nn3ncccc3c2-c2ccnc(Nc3ccccc3)n2)cc1", "inhibition": 44.9}
{"smiles": "CCN1CCC(CC(=O)Nc2n[nH]c3nnc(-c4cccc(F)c4F)cc23)CC1", "inhibition": 2.07}
{"smiles": "CCCN(CCS(C)(=O)=O)Cc1ccc(-c2ccc3ncnc(Nc4ccc(OCc5cccc(F)c5)c(Cl)c4)c3c2)o1", "inhibition": 1.86}
{"smiles": "NS(=O)(=O)c1ccc(Nc2ncc(-c3ccccc3)o2)cc1", "inhibition": 3.4}
{"smiles": "Fc1cccc(COc2ccc(Nc3ncnc4sc(-c5ccco5)cc34)cc2Cl)c1", "inhibition": 1.73}
{"smiles": "c1cc(-c2cnn3nc(N4CCOCC4)ccc23)nc(NC2CC2)n1", "inhibition": 0.8}
{"smiles": "Nc1nc(-c2cccc(Cl)c2)c(-c2ccc3ncccc3n2)s1", "inhibition": 4.06}
{"smiles": "COc1ccc(-c2oc3ncnc(N)c3c2-c2ccc(NC(=O)Nc3cc(C(F)(F)F)ccc3F)cc2)cc1", "inhibition": 15.7}
{"smiles": "Cc1ccc(O)cc1Nc1ccnc2cc(-c3ccccn3)ccc12", "inhibition": 58.2}
{"smiles": "Fc1ccc(-c2nn3ccccc3c2-c2ccncc2)cc1", "inhibition": 0.18}
{"smiles": "Cc1ccc2c(-c3ccnc(Nc4ccccc4)n3)c(-c3ccc(F)cc3)nn2n1", "inhibition": 58.4}
{"smiles": "COC(=O)c1sc(-n2cnc3cc(OC)c(OC)cc32)cc1OCc1ccccc1C(F)(F)F", "inhibition": 6.36}
{"smiles": "CC(C)(CO)CNC(=O)c1ccc2c(c1)/C(=N/Nc1ccc(S(N)(=O)=O)cc1)C(=O)N2", "inhibition": 1.79}
{"smiles": "COc1ccc2[nH]c3c4[nH]c5ccc(OC)cc5c4c4c(c3c2c1)C(=O)NC4=O", "inhibition": 6.75}
{"smiles": "COc1ccc(-c2nn3ncccc3c2-c2ccnc(Nc3ccc4c(c3)OCCO4)n2)cc1", "inhibition": 79.3}
{"smiles": "NS(=O)(=O)c1ccc(N/N=C2\\C(=O)Nc3ccc4ncccc4c32)cc1", "inhibition": 9.32}
{"smiles": "CCc1nn2ncccc2c1-c1ccnc(NC2CC2)n1", "inhibition": 1.2}
{"smiles": "CCNC(=O)O[C@H]1CN[C@H](C#Cc2cc3ncnc(Nc4ccc(OCc5cccc(F)c5)c(Cl)c4)c3s2)C1", "inhibition": 1.68}
{"smiles": "O=C(Nc1n[nH]c2cc(-c3ccc(F)cc3)ccc12)C1CC1", "inhibition": 1.98}
{"smiles": "CN1CCC(n2cnc(-c3ccc(F)cc3)c2-c2ccnc(Nc3ccccc3)n2)CC1", "inhibition": 8.83}
{"smiles": "COc1cc(N2CCN(C(C)C)CC2)ccc1Nc1nc(Nc2ccc(F)cc2C(N)=O)c2cc[nH]c2n1", "inhibition": 0.75}
{"smiles": "CCn1cc(-c2ccnc3[nH]ccc23)c(-c2cccc(NC(=O)Nc3ccc(OCc4ccccc4)cc3)c2)n1", "inhibition": 1.1}
{"smiles": "CC(=O)NCc1cccc(C#Cc2cncnc2Nc2ccc(OCc3cccc(F)c3)c(Cl)c2)c1", "inhibition": 0.55}
{"smiles": "CCCN1CCC(c2ccc(Nc3nc(Nc4cc(F)ccc4C(N)=O)c4cc[nH]c4n3)c(OC)c2)CC1", "inhibition": 5.76}
{"smiles": "CN1CCC(n2cnc(-c3ccc(F)cc3)c2-c2ccnc(N)n2)CC1", "inhibition": 2.09}
{"smiles": "CC1=C(C(=O)Nc2cc(Cl)c3[nH]ncc3c2)C(c2ccc(C(F)(F)F)cc2)CC(=O)N1", "note": "(stereo not drawn)", "inhibition": 6.96}
{"smiles": "Fc1ccc(-c2nn3ncccc3c2-c2ccnc(Nc3ccc4c(c3)OCCO4)n2)cc1", "inhibition": 86.3}
{"smiles": "Cc1cccc2c1NC(=O)/C2=N\\Nc1ccc(S(N)(=O)=O)cc1", "inhibition": 0.81}
{"smiles": "Nc1nc(-c2ccc(F)cc2)c(-c2ccc3ncccc3n2)s1", "inhibition": 6.52}
